# Compounds with a hit are over-represented: about 3.4% of the library has one in this group of screens.
# FBW7 act = activators of human E3 ligase FBW7; AlphaScreen FBW7–phospho-cyclin E peptide binding, activator screen; normalized activity (activation), % at 26.1 µM; 650,000 tested, 0.13% active; in the data active = normalized activity above about 1.9%;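 also: purified mutant Fbw7 with reduced substrate affinity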
# TEAD-YAP block = TEAD-YAP interaction inhibition. inhibition, % at 9.12 µM. HEK-TIYL cells, TEAD-Gal4/YAP UAS-luciferase luminescence. 640,000 tested, 1.4% active; in the data active = inhibition above about 32%;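 also: 0% = median of test compound wells and 100% = reference inhibitor wells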
# MITF primary = inhibitors of human MITF; O75030; AlphaScreen MITF homodimerization, bead proximity signal; inhibition, % at 2.6 µM; 650,000 tested, 0.91% active; in the data active = inhibition above about 50%;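 also: 0% = vehicle wells with protein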
# GPR151 activ = activators of human GPR151 | AID 1508602 | Q8TDV0 | PathHunter beta-arrestin GPR151 cells, luminescence | activation, % at 11.2 µM | 650,000 tested, 1% active; in the data active = activation above about 4.9%;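 also: 0% = median of compound wells and 100% = cells with positive control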
# Target sequence (Q8TDV0 whole entry, looked up): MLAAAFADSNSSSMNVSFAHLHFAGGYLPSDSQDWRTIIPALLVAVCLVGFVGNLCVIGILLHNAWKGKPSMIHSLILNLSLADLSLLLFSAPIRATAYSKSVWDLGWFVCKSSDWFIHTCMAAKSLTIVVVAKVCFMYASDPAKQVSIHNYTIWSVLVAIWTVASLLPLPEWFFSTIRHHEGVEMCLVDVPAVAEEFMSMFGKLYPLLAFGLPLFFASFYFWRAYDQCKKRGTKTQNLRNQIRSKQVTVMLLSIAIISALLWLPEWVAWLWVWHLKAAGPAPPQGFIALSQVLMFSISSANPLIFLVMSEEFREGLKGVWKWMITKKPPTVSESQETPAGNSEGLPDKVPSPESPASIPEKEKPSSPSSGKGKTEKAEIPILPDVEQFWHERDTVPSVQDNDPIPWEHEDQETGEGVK
# GPR151 confirm = confirmation of human GPR151 activators; shares compounds with GPR151 activ; GPR151 PathHunter beta-arrestin cells, luminescence, 90 min; % of EA-reagent control over plate median; activation, % at 11.2 µM; 6,700 tested, under 10 active;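 active = mean percent activation across replicates above the confirmation screen cutoff of 4.91%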
# GPR119 ag = activates human GPR119 in a GPR151 counter-screen; shares compounds with GPR151 activ; GPR119 PathHunter beta-arrestin cells, luminescence, 90 min; 0 = compound-well median, 100 = enzyme-acceptor control; activation, % at 11.2 µM; 6,700 tested, 0.3% active;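 active = mean percent activation in the counterscreen above 29.09%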;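 also: counterscreen on off-target GPR119 to flag nonselective hits from the GPR151 activator screen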
# The depositor's hits bear a star; / = no result shown; ! = not active in a repeat.
SMILES,FBW7 act,TEAD-YAP block,MITF primary,GPR151 activ,GPR151 confirm,GPR119 ag
O=C(Nc1nnc(N2CCCC2)s1)Nc1ccccc1Br,0.1,-23.2,0.2,5.5*,-0.4,-4.0
COc1ccccc1-c1nnc(NC(=O)CSC2=NCCS2)s1,0.0,-7.2,4.1,5.6*,0.9,4.8
Cc1nc2c(c(C)nn2C(C)(C)C)c(C)c1CCC(=O)NCCN1CCOCC1,0.7,7.5,2.6,-1.0,/,/
O=C(CCl)N1CCCc2ccccc21,-0.6,17.1,-5.0,11.0*,-0.3,2.2
COc1ccc(-c2noc(CC(=O)Nc3cccc(C)n3)n2)cc1,0.0,1.7,3.8,5.5*,0.7,-7.9
Cc1sc2c(c1C)CN(CC1CCCO1)CN2C(=O)c1ccccc1 (centres undefined),0.2,-10.4,9.6,-0.6,/,/
CC12CCC(C(=O)NCCN3CCOCC3)(OC1=O)C2(C)C (centres undefined),0.3,-13.1,13.2,5.9*,-0.1,-5.3
Cc1nc2nc(SCc3ccccc3F)nn2c(C)c1Cc1ccccc1F,0.1,-25.3,6.2,-0.2,/,/
Cc1ccc2nc(N3CCN(S(=O)(=O)c4cccs4)CC3)[nH]c2c1,0.1,-24.9,1.6,-0.7,/,/
COc1ccc(C2C(C#N)=C(N)OC3=C2C(=O)CC(C)(C)C3)cc1[N+](=O)[O-] (centres undefined),-0.1,-3.3,-1.1,-1.6,/,/
COC(CNc1cc(-c2ccccn2)nc(-c2cccnc2)n1)OC,-0.1,13.5,3.9,-0.8,/,/
CCCNS(=O)(=O)c1ccc(CN2C(=O)c3cccnc3C2=O)cc1,-0.2,-5.2,3.6,-0.3,/,/
O=C(CN1CCN(Cc2ccccc2)CC1)NCC1COc2ccccc2O1 (centres undefined),-0.1,4.0,-8.2,9.2*,-0.4,-8.2
COc1ccc(CC(=O)NNC(=S)NC(=O)C(C)(C)C)cc1,-0.3,0.0,3.3,0.4,/,/
CCN1CCN(C(=O)CN(C)S(=O)(=O)c2ccc(Br)cc2)CC1,0.0,12.5,1.1,-2.5,/,/
CCCC(C)NC(=S)Nc1ccc(OC)cc1 (centres undefined),-0.1,3.5,3.4,-1.6,/,/
OCC1(CCc2ccccc2)CCN(Cc2cnc(N3CCCC3)s2)CC1,0.0,-3.2,5.7,6.6*,-1.1,-15.4
COc1ccc(CCNC(=O)c2csc(Nc3ccc(-n4ccnc4)cc3)n2)cc1,-0.1,58.3*,3.1,6.0*,0.1,30.5*
Cc1ccc(C(=O)Nc2ccc([N+](=O)[O-])cc2)c(Cl)c1,-0.2,-44.0,7.9,14.5*,1.0,5.5
CC(=O)c1ccc(Nc2nc3ccccc3n3c(C)nnc23)cc1,-0.1,11.6,3.4,7.3*,0.7,0.1
CC(C)C(=O)Nc1ccc(NC(=O)C(C)C)nc1,-0.1,10.8,4.8,1.7,/,/
O=C(N/N=C/c1ccc(F)cc1)C(=O)Nc1cccc(Cl)c1,-0.1,0.6,9.8,5.0*,0.8,12.3
CC1CN(C(=S)NC(=O)C(C)(C)C)CC(C)O1 (centres undefined),-0.1,-2.0,-4.0,7.3*,0.7,-4.7
Cc1cc2c(N(C)CCc3ccccn3)ncnc2s1,0.1,-75.9,15.7,0.7,/,/
CC(C)(C)c1ccc(OCC(O)CNC2CCCC2)cc1 (centres undefined),0.1,-2.5,-7.3,12.4*,0.2,14.9
SMILES,FBW7 act,TEAD-YAP block,MITF primary,GPR151 activ,GPR151 confirm,GPR119 ag
CCN(CC)S(=O)(=O)c1ccc(OC)c(NS(=O)(=O)c2cccc([N+](=O)[O-])c2)c1,0.1,-0.3,24.3,6.2*,0.3,4.3
CCN(CC)c1ccc(/C=N/n2cnnc2)c(O)c1,-0.1,2.1,-2.9,10.2*,0.6,-0.3
CC(=O)N1CCc2cc(NS(=O)(=O)c3ccc4ccccc4c3)ccc21,-0.2,-5.2,8.0,5.0*,0.7,2.7
COC(=O)c1nnn(-c2nonc2N)c1C(=O)OC,-0.6,0.2,1.6,6.0*,-0.9,-8.1
O=C(NCc1cccnc1)c1cc(-c2ccc(F)cc2)no1,-0.2,-23.1,13.5,5.0*,0.1,-5.5
COCCSc1ccccc1C(=O)Nc1nnc(C(F)(F)F)s1,0.0,3.9,-0.3,1.0,/,/
COc1ccc(S(=O)(=O)Nc2cccnc2)cc1C,0.3,16.1,-0.2,-1.1,/,/
CC(=O)c1cccc(-c2ccc(NC(C)c3ccccc3)nc2)c1 (centres undefined),-0.6,-68.2,6.9,-0.3,/,/
Cc1c(C(=O)OCC2CCCO2)[nH]c2c1C(=O)CC(c1ccc(F)cc1)C2 (centres undefined),-0.1,8.7,-3.8,2.2,/,/
Nc1nnc(SCc2ccc(Br)cc2)s1,0.1,-3.9,14.3,-0.6,/,/
COC(=O)c1ccc(Nc2ncnc(N)c2[N+](=O)[O-])cc1,-0.1,-2.4,3.0,-1.2,/,/
COc1cc2c(N3C(=O)CCC3=O)c3c(=O)oc(C)cn3c2cc1OC,-0.2,6.2,-3.5,9.1*,-0.5,0.8
COc1ccc(CCNc2ccnc(-c3ccc(C(=O)NC4CC4)cc3)n2)cc1,0.1,33.2*,9.8,5.5*,0.1,-4.9
CCC(C)c1ccc(NC(=O)CSc2nnnn2-c2ccc(OC)cc2)cc1 (centres undefined),1.2,5.7,12.6,5.6*,0.5,-0.2
CCOC(=O)c1cccc(NC(=O)C2C(=O)CN(c3ccccc3)C2=O)c1 (centres undefined),-0.2,0.6,11.6,1.5,/,/
O=C(CCCC(=O)Nc1ccccc1Cl)Nc1ccccc1Cl,0.3,2.5,-21.0,1.2,/,/
Cc1cc(S(=O)(=O)N2CCCC(CO)(Cc3ccccc3C)C2)c(C)s1 (centres undefined),0.2,12.4,6.6,2.4,/,/
Nc1c(Br)cc(Br)cc1CNC1CCC(O)CC1 (centres undefined),0.0,-1.0,-14.1,5.7*!,0.4,7.2
COc1cccc(CN2CCN(c3ncccn3)CC2)c1,0.0,-5.6,29.9,0.0,/,/
C=CCNC(=O)CCc1nc(-c2ccccc2Cl)no1,0.2,1.5,-13.5,-0.1,/,/
CCc1cccc(NC(=O)/C=C/C(=O)O)c1,0.1,-1.1,-4.8,5.2*,-0.2,-4.6
C/C(=N\NC(=O)c1cc(C(C)C)[nH]n1)c1ccncc1,0.1,-21.1,2.2,3.0,/,/
COc1ccccc1NC(=O)Cn1c(=O)n(Cc2ccccc2)c(=O)c2cccnc21,0.2,8.7,-0.8,5.2*,-0.6,-1.6
CCOc1ccccc1NC(=O)c1cc(S(=O)(=O)NCCC2=CCCCC2)ccc1F,0.0,2.2,9.2,0.6,/,/

# Compound activity (PubChem)
